# Calls of active or inactive are those of the source. How the source made its calls: active means hit-call score of the fitted dose curve at least 0.9, where 1 is the maximum; inactive means score below 0.9.
# Target: Hepatocyte nuclear factor 3-beta (Homo sapiens) (UniProt Q9Y261)
# Experiment: ATG_FoxA2_CIS: Attagene CIS-FACTORIAL HepG2 Assay for human Forkhead box A2 (FOXA2) (AID 2282942)
# Conditions: HepG2 cis-reporter transcription factor activity, 24 h; actives raise or lower the signal
# Experimental: ATG_CIS is a cell-based, multiplexed-readout assay that uses HepG2, a human liver cell line, with measurements taken at 24 hours after chemical dosing in a 24-well plate.ATG_FoxA2_CIS is one of 52 assay component(s) measured or calculated from the ATG_CIS assay. It is designed to make measurements of mRNA induction, a form of inducible reporter, as detected with fluorescence intensity signals by Reverse transcription polymerase chain reaction (RT-PCR) and Capillary electrophoresis technology.Data from the assay component ATG_FoxA2_CIS was analyzed into 1 assay endpoint. This assay endpoint, ATG_FoxA2_CIS, was analyzed with bidirectional fitting relative to DMSO as the negative control and baseline of activity. Using a type of inducible reporter, measures of mRNA for gain or loss-of-signal activity can be used to understand the reporter gene at the transcription factor-level as they relate to the gene FOXA2. Furthermore, this assay endpoint can be referred to as a primary readout, because this assay has produced multiple assay endpoints where this one serves a reporter gene function. To generalize the intended target to other relatable targets, this assay endpoint is annotated to the dna binding intended target family, where the subfamily is forkhead box protein.
# Human liver HepG2 cells are transiently transfected with multiple reporter transcription units (MRTUs) in 6-well plates using FuGene 6 reagent (Roche; 3 ml FuGene/1 mg DNA). The MRTU constructs are regulated by a cis-regulating element (promoter). […] A major difference between the CIS and TRANS system is that in CIS activities of endogenous TFs are measured, whereas the TRANS assay evaluates changes in activities of exogenous, chimeric NR-Gal4 proteins. […] At the end of 24 hour incubation, total RNA was isolated using TriZol reagent (Invitrogen). The isolated RNA is then reverse-transcribed using oligo(dT) primer and Mo-MLV reverse transcriptase (Invitrogen) with DNAse I (Ambion) treatment for 30 min. The one-tenth of the produced cDNA was amplified by PCR using Taq DNA polymerase (Invitrogen) and two reporter sequence-specific primers. The PCR products were fluorescently labeled by primer extension with 6-arboxyfluorescein (6-FAM) 5'-labeled reporter sequence-specific primer (2 min at 95 C, 20 s at 68 C and 10 min at 72 C) and these products were digested with 5U of HpaI (New England Biolabs) for 2h at 37 C. The fragments were purified using Qiaquick PCR columns (Qiagen), analyzed on an ABI 3130xL genetic analyzer (Applied Biosystems) with peak positions identified by using a set of X-rhodamine (ROX)-labeled MapMarker1000 molecular weight standards (BioVentures). The raw capillary electrophoresis data was processed using Attagraph software (Attagene).
# Hepatocyte nuclear factor 3-beta (Homo sapiens), sequence (Q9Y261 whole entry, looked up): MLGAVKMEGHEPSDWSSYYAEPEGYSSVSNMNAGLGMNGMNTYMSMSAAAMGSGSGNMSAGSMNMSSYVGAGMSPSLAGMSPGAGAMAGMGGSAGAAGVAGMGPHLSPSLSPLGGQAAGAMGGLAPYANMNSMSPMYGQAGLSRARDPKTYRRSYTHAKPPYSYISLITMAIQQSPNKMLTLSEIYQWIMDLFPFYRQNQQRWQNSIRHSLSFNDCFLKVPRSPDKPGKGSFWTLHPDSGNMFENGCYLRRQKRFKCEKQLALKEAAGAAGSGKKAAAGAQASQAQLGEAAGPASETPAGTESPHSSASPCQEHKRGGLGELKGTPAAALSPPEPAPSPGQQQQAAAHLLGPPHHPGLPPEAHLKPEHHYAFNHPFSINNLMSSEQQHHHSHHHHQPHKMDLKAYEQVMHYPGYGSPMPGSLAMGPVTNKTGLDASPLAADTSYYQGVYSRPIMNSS
row,Compound,outcome
1,CC1(C)[C@@H]2CC[C@@]1(C)[C@H](O)C2,inactive
2,CCN(CC)c1ccc2c(-c3ccccc3C(=O)O)c3ccc(=[N+](CC)CC)cc-3oc2c1,inactive
3,O=C1C(c2[nH]c3ccc(S(=O)(=O)O)cc3c2O)=Nc2ccc(S(=O)(=O)O)cc21,inactive
4,C=C[Si](OCC)(OCC)OCC,inactive
5,O=C(OCc1ccccc1)C(=O)OCc1ccccc1,inactive
6,CCC/C=C/C=O,inactive
7,CCCC[n+]1ccccc1,inactive
8,CC1(C)C(=O)N(Br)C(=O)N1Cl,inactive
9,CC(=O)[O][Al][O]C(C)=O,inactive
10,C=COCCOCCOCCOC=C,inactive
11,CCCCOCCOCCSC#N,inactive
12,CCO[Si](CCCS)(OCC)OCC,inactive
13,Nc1ccc(F)c([N+](=O)[O-])c1,inactive
14,COc1cc2ncnc(Nc3cccc(Cl)c3)c2cc1OC,inactive
15,Nc1cc([N+](=O)[O-])ccc1Cl,inactive
16,CC(=O)C(=O)O,inactive
17,CCCCCCCCCCCCN,inactive
18,O=C(O)c1cn(C2CC2)c2cc(N3CCNCC3)c(F)cc2c1=O,inactive
19,COc1ccc(NC(=O)CC(C)=O)cc1,inactive
20,CC(C)=CCC[C@](C)(O)[C@@H]1CC=C(C)CC1,inactive

row,Compound,outcome
1,COc1ccc(Cl)cc1C,inactive
2,C[C@H]1C[C@H]2[C@@H]3CCC4=CC(=O)C=C[C@]4(C)[C@@]3(F)[C@@H](O)C[C@]2(C)[C@@]1(O)C(=O)COP(=O)(O)O,inactive
3,O=Cc1ccc(F)cc1,inactive
4,Cc1ccc(C(=O)c2cc(O)c(O)c([N+](=O)[O-])c2)cc1,inactive
5,CNCCCC12CCC(c3ccccc31)c1ccccc12,inactive
6,CCC(=O)/C=C/C1C(C)=CCCC1(C)C (stereo not given),inactive
7,Cc1ccc(C=O)s1,inactive
8,O=C1O[C@@H]2[C@@H](O)[C@H](O)O[C@@H]2[C@H]1O,inactive
9,C=CC(=O)NCOCC(C)C,inactive
10,CCCCCC=CCC(=O)OC,inactive
11,Clc1nc(C(Cl)(Cl)Cl)c(Cl)c(Cl)c1Cl,inactive
12,O=[N+]([O-])c1ccc(Nc2ccc(Nc3ccccc3)c(S(=O)(=O)O)c2)c([N+](=O)[O-])c1,inactive
13,OC1OC[C@@H](O)[C@H](O)[C@H]1O (stereo not given in full),inactive
14,O=C1CCCCCCCCCCCCCCO1,inactive
15,O=C(Nc1ccccc1)c1cc([N+](=O)[O-])ccc1Cl,inactive
16,Cc1ccc2sc3cccc(C)c3c2c1,inactive
17,CCCCCCCCCOC(C)=O,inactive
18,OCCOCCOCCOCCO,inactive
19,C=CC(=O)OCCOCCOCC,inactive
20,CC(C)Oc1ccccc1O,inactive
